Source: PubChem BioAssay (several laboratories)
Shown are actives, neighbours in structure and some others; about 1.3% of the full set was active somewhere.
CD11b adhes enh: enhancers of CD11b/CD18 adhesion to fibrinogen, primary screen, K562 cells, luminescence; Integrin beta-2 (Homo sapiens) + Integrin alpha-M (Homo sapiens), P05107+P11215; ATPlite luminescence; activation, % at 10 µM; hit rate 0.07% among 93,000; AID 1499, 2009;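 active = 10 µM primary screen giving 50% or more activity, confirmed by 40% or more on retest at that dose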
Target sequence (P05107 whole entry, looked up, other chains not shown): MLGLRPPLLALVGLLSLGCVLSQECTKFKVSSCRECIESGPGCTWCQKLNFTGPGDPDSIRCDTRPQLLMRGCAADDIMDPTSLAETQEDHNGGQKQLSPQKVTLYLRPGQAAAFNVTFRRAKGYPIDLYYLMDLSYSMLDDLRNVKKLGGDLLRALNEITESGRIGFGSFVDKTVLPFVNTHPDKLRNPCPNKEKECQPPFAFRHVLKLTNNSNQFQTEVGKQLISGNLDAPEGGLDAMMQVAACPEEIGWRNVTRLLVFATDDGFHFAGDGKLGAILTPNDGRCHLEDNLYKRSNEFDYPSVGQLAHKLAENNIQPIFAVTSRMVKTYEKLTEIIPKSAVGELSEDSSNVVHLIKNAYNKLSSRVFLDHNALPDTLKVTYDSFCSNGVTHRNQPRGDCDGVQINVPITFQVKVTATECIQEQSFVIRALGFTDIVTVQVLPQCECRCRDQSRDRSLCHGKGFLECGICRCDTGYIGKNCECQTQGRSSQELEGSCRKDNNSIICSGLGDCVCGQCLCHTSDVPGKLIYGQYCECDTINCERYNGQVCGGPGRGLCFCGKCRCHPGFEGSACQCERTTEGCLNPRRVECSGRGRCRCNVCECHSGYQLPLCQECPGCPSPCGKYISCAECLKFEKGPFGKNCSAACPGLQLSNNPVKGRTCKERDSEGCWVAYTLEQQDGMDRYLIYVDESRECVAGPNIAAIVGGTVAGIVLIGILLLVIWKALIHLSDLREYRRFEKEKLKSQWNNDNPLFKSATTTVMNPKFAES
SDO1 yeast rescue: growth rescue of sdo1-depleted yeast, primary screen, S. cerevisiae, bone marrow failure model; S. cerevisiae sdo1-depleted JHY4D growth rescue, OD600 30 h; hits give high values; pdr5 snq2 efflux-pump mutant strain; z-score at 10 µM; hit rate 0.21% among 140,000;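 active = z-score above 3 at both the 24 hr and the 30 hr optical density reads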;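 note: z-score against mean and SD of all compound wells on the same plate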
CD11b adhes inh: inhibitors of CD11b/CD18 adhesion to fibrinogen, primary screen, K562 cells, luminescence | Integrin beta-2 (Homo sapiens) + Integrin alpha-M (Homo sapiens), P05107+P11215 | ATPlite luminescence; Mn2+ added to activate the integrin | inhibition, % at 10 µM | hit rate 0.54% among 93,000 | AID 1497, 2009;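 active = primary inhibition of 50% or more at 10 µM, then 40% or more on retest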
Phagocyt inh: inhibitors of macrophage phagocytosis, primary screen, imaging, J774A.1 cells, IgG beads; inhibition, % at 5 µM; AID 1029, 2008; J774A.1 macrophage IgG-bead phagocytosis; hit rate 0.07% among 110,000;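 active = inhibition above the mean of the plate negative controls plus 5 SD, cut at about 13% in these data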;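 note: phagocytic index as fraction of beads internalized from green versus red external bead signal; plate controls were DMSO negative control for no effect and cytochalasin-D positive control for full effect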
MRP reversal: reversal of MRP1-mediated doxorubicin resistance, primary screen, H69AR cells, doxorubicin co-treatment; H69AR cells + 2 uM doxorubicin, CellTiter-Glo, 72 h; differential viability (reversal), % at 10 µM; AID 602, 2007; hit rate 0.04% among 85,000;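 active = viability drop by adding the cancer drug above about 55%, with treated viability meeting a 40% cutoff, limit read from the data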;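 note: viability without doxorubicin minus viability with 2 µM doxorubicin for each compound; larger differential means the compound sensitizes cells more to doxorubicin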
MRP1 act: H69AR viability gain despite doxorubicin, primary screen, MRP-1 activator project, H69AR cells, CellTiter-Glo; viability increase, % at 10 µM; AID 799, 2007; viability rescue; hit rate 0.61% among 140,000;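 active = viability gain under doxorubicin at or above a set limit, the compound median plus 3 SD, cut at about 4.7% in these data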;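 note: MRP-1 overexpressing cells given doxorubicin 25 µM after compound pretreatment; 18-22 h compound pretreatment then 72 h with doxorubicin before readout; 0% = doxorubicin-only wells and 100% = vehicle-treated cells without doxorubicin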
sdo1 rescue conf: SDO1-depleted yeast growth rescue, concentration-response, diseases of bone marrow failure, JHY4D, OD600; shares compounds with SDO1 yeast rescue; S. cerevisiae JHY4D (SDO1-depleted) growth rescue, 30 h; hits give high values; efflux-deficient strain, SNQ2 and PDR5 mutated; OD recovery (concentration not given with the values); hit rate 44% among 440; AID 949, 2007;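 active = yeast growth recovered at 30 hours, either rising with dose fitted slope above 0.001 or with average optical density gain above 0.07, some results past the limit were not filed as active; inactive = growth falling with dose or no effect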;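 note: gain in OD600 from 0 h to 30 h averaged across all seven doses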
The depositor's hits bear a star; nt = no result given; ! = a repeat was not active.

SMILES	CD11b adhes enh	SDO1 yeast rescue	CD11b adhes inh	Phagocyt inh	MRP reversal	MRP1 act	sdo1 rescue conf
Cc1c(C(=O)NC2CCCc3ccccc32)oc2ccc(S(=O)(=O)N3CCCCC3)cc12 (configuration not stated)	nt	9.35*	nt	-0.2	nt	-4.1	0.0924*
CCOC(=O)c1nonc1NC(C)=O	nt	0.54	nt	nt	0.2	-1.7	nt
COc1cc(NC(=O)CSc2nccc(C)n2)c(C(=O)O)cc1OC	-2.7	-0.25	2.5	-2.2	-16.8	-0.5	nt
CCOC(=O)c1c(C)c(C(=O)NC(C)COC)c(C)n1CC (configuration not stated)	11.3	0.37	-14.2	-0.8	9.5	-1.9	nt
Cc1ccc(OC(=O)c2cccc(S(=O)(=O)N3CCCC3)c2)c(-n2nc3ccccc3n2)c1	-2.7	-1.04	-25.2	-11.1	nt	-1.4	nt
COc1cc(NC(=O)C(C)C)ccc1NC(=O)c1ccco1	0.5	1.71	5.6	-0.4	-9.3	1.5	nt
Cc1cc(NS(=O)(=O)c2ccc(NC(=S)NC(=O)c3ccccc3)cc2)no1	-2.9	2.08	7.7	-7.7	nt	-1.9	0.069
O=C(CCCN1C(=O)c2ccccc2C1=O)NCC1CCCO1 (configuration not stated)	0.2	1.96	-6.7	2.1	4.0	-2.6	0.0347
CCOC(=O)c1sc2nc3n(c(=O)c2c1C)CCC(C)CC3 (configuration not stated)	-0.1	3.99*	-22.5	0.9	12.0	3.4	0.0654
O=C(CSc1nnc(CNc2ccc(F)cc2)n1-c1ccccc1)N1CCOCC1	nt	0.93	nt	nt	11.2	-1.4	nt
CC(OC(=O)c1nc(-c2ccccc2)n(-c2ccccc2)n1)C(=O)Nc1cc(Cl)cc(Cl)c1 (configuration not stated)	-3.7	-0.52	19.1	12.0	nt	0.4	nt
O=[N+]([O-])c1ccc(N/N=C\c2ccccc2OCc2ccccc2)cc1	nt	1.82	nt	nt	nt	-1.4	0.06
COc1ccc(C(CNC(=O)c2cc(C)oc2C)N2CCOCC2)cc1 (configuration not stated)	-7.7	1.53	7.4	-1.2	-4.2	-1.3	0.0818*
Cc1nn(Cc2ccc(Br)cc2)c(C)c1NC(=O)c1nn(C)cc1Cl	-0.2	15.4*	4.6	3.6	-3.8	1.5	0.0497
COc1ccc(/C=N/NC(=O)CCCC(=O)NC2CCCCC2)cc1	0.1	-0.46	-16.3	1.9	nt	-3.7	nt
CN(C)C(=O)/C(=C\c1cccc(Oc2ccccc2)c1)NC(=O)c1ccccc1	0.0	-0.4	6.1	nt	nt	-3.0	nt
NC(=S)Nn1c(-c2ccccc2)nc2ccccc2c1=O	nt	10.8*	nt	-5.1	nt	-0.6	0.0596
CCOc1ccc(S(=O)(=O)N2CCN(C(=O)c3cc4c(s3)CCCC4)CC2)cc1	nt	-0.69	nt	-7.8	nt	-3.5	nt
CN(Cc1ccccc1)C(=S)Nc1ccc(OC(F)F)cc1	nt	9.06*	nt	-5.0	nt	0.0	0.0659
COC(=O)c1cc(C#N)c(N(C)Cc2ccccc2)nc1C	-1.8	-1.75	13.5	-1.9	13.5	-0.3	nt
CCOc1ccc(CCNC(=O)C2CCN(C(=O)N(C)C)CC2)cc1OCC	-0.9	2.03	-5.8	-0.2	3.9	-0.9	0.0551
Cc1n[nH]c(C)c1S(=O)(=O)N1CCCC(C(=O)Nc2ccc3c(c2)OCCO3)C1 (configuration not stated)	-1.6	2.13	-21.9	-1.1	9.1	0.2	0.0939*
Cc1nn(-c2ccccc2)c(C)c1NC(=O)Cc1cccs1	nt	0.7	nt	nt	-5.7	-2.0	nt
COc1ccccc1S(=O)(=O)Cc1ccc(C(=O)N2CCOCC2)o1	nt	3.19*	nt	nt	6.4	-3.0	0.0437
COCCn1c(SCC#N)nnc1-c1ccc(OC)cc1	nt	9.04*	nt	nt	-1.0	-0.6	0.0582
SMILES	CD11b adhes enh	SDO1 yeast rescue	CD11b adhes inh	Phagocyt inh	MRP reversal	MRP1 act	sdo1 rescue conf
CCOC(=O)c1sc(=S)n(-c2ccc(C)cc2)c1SC	3.9	-0.64	-1.4	-1.1	nt	-2.2	nt
CCOc1ccc(N(CC(=O)NCc2ccccc2)S(C)(=O)=O)cc1	1.2	5.54*	-5.6	-0.6	-7.0	-1.2	0.086*
Cc1cc2cc3c(cc2nc1SCC(=O)O)OCCO3	-1.2	-0.45	-11.9	-1.7	14.1	-4.9	nt
COc1ccc(NC(=O)CN2CCCCC2)cc1	-1.7	0.66	6.2	nt	-4.6	-1.4	nt
CCOC(=O)c1sc(=S)n(-c2ccccc2)c1N	nt	4.04*	nt	nt	10.2	0.0	0.056
CC(C)CCNC(=S)Nc1ccccc1F	-2.7	0.39	-7.6	-17.7	nt	-3.5	nt
COc1ccc(/C=N/NC(=S)NC2CCS(=O)(=O)C2)cc1 (configuration not stated)	0.9	11.2*	-9.7	0.5	nt	-1.8	0.0617
COCCn1c(SCC(=O)Nc2sc(C)c(C)c2C#N)nnc1-c1ccc(OC)cc1	2.5	-1.13	-1.1	-0.8	-7.0	-3.2	nt
O=C(CN1C(=O)c2ccccc2C1=O)NCC1CCCO1 (configuration not stated)	-3.4	0.2	9.4	-1.1	nt	-2.3	nt
Cc1cc(C)c(NC(=S)N2CCC(N(C)CC3CCCO3)CC2)c(C)c1 (configuration not stated)	-4.6	3.65*	18.6	nt	2.5	-1.9	0.0961*
COc1ccc(Br)cc1C(=O)Nc1nnn(C)n1	-6.1	-0.32	4.2	nt	-0.4	0.3	nt
CCn1c(N)c(C(=O)NCc2ccc3c(c2)OCO3)sc1=S	-5.9	2.23	-14.1	-1.4	13.7	-3.5	0.0593
Cc1ccc(CO/N=C\Cc2snc(Sc3ncc(C(F)(F)F)cc3Cl)c2C#N)cc1	-1.9	3.71*	-4.8	-1.9	-13.9	-0.9	0.0492
COC(=O)c1cc(C#N)c(NCc2ccccc2)nc1C	2.6	13.9*	2.9	2.1	-4.1	0.2	0.0872*
COc1ccc(Cl)cc1C(=O)Nc1nnn(C)n1	-2.6	2.26	-6.0	-0.2	-13.5	-0.6	0.0712
COCCCN1C(=O)C(O)=C(C(=O)c2ccco2)C1c1ccccc1 (configuration not stated)	-5.7	2.01	-4.6	-1.2	4.0	-2.9	0.0973*
COc1ccc(C(=O)N2CCN(S(=O)(=O)c3cc(Cl)ccc3OC)CC2)cc1	5.9	-0.92	-17.1	2.1	4.6	-1.8	nt
Cc1nn(-c2ccccc2)c(C)c1C(=O)OCC(=O)N1c2ccccc2NC(=O)C1(C)C	-1.9	14.2*	-16.2	-0.4	3.3	-4.7	0.0507
COc1ccc(-c2nc3ccccc3o2)cc1NC(=O)c1ccc(Br)o1	2.4	2.08	-20.2	-0.4	-20.9	-0.9	0.0643*
CN1CC=C2C(C#N)=C(N)C(C#N)(C#N)[C@H](c3ccoc3)[C@H]2C1	-2.1	3.42*	9.7	-1.2	-3.4	-1.3	0.0498
Cc1ccc(S(=O)(=O)NCCCCCC(=O)Nc2cccc(C)c2)cc1	nt	-0.13	nt	-5.8	nt	-3.1	nt
